# Most compounds without a hit are left out; they make up all but 10% or so of the library.
# NIH3T3 tox: kills NIH 3T3 cells | NIH 3T3 viability, CellTiter-Glo ATP luminescence, 48-72 h | Potency, µM (series often up to 96.7 µM), for inactives: top-dose activity change, negative = cytotoxicity, actives largely listed as inhibitors | hit rate 4.3% among 94,000 | AID 1345082; also: % is scaled to controls: 0 for no effect and ±100 for the full control effect; nearly all actives have a fitted effect of over 55% in size
#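 NIH 3T3 cells at 400 cells/well received 23 nL of compound by pintool and were incubated 48 or 72 h at 37 °C. Viability was read as ATP-coupled CellTiter-Glo luminescence.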
# HEK cytotox: HEK 293 cell cytotoxicity; hit rate 6.6% among 94,000; HEK 293 viability, ATP luminescence (CellTiter-Glo), 48-72 h; Potency, µM (top dose mostly 115 µM), for the others: top-dose activity change, negative = cytotoxicity, most hits filed as inhibitors; also: % is scaled to controls: 0 for no effect and ±100 for the full control effect; nearly all actives have a fitted effect of over 60% in size
#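 Luminescence from cellular ATP, measured with CellTiter-Glo, indicates HEK 293 viability. Cells plated at 250 cells/well are treated with compound for 48 or 72 hr at 37 degree Celsius before reagent addition.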
# GPT2 inh: blocks human glutamate pyruvate transaminase 2 | Q8TD30 | Recombinant GPT2, coupled pyruvate oxidase/HRP Amplex Red fluorescence | Potency, µM (top dose mostly 57.7 µM), for the others: top-dose activity change, negative = inhibition, most hits filed as inhibitors | hit rate 0.25% among 100,000 | AID 1671188; also: % is scaled to controls: 0 for no effect and ±100 for the full control effect; nearly all actives have a fitted effect of over 60% in size
# Target sequence (Q8TD30 whole entry, looked up): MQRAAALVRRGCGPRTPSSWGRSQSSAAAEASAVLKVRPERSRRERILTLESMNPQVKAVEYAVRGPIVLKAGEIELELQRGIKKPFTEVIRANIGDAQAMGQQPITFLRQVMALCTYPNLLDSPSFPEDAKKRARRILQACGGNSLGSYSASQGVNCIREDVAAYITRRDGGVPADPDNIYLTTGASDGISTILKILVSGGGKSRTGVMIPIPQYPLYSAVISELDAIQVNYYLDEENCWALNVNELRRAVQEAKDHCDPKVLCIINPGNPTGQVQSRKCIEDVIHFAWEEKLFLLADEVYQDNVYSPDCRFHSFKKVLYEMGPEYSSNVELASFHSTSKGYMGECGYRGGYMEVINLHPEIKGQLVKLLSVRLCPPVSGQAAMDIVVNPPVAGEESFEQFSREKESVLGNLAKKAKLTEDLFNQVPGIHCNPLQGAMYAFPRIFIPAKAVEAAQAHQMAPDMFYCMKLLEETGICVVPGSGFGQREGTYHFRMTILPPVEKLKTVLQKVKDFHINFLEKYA
#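 Recombinant GPT2 (10ng/uL) with 250uM a-KG and 2mM L-alanine, 30 min at room temperature, in HEPES pH 7.5 buffer. Pyruvate detected by pyruvate oxidase/HRP/Amplex Red fluorescence after 30 min in the dark; AOA (50uM) as positive control.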
# NPR1 antag: blocks ANP-stimulated signaling of human Npr1 receptor | HEK293 hNpr1 GloSensor cGMP, ANP-stimulated luminescence | AID 1347048 | Potency, µM (doses to about 46.3 µM), without a hit: at the top dose activity change, negative = inhibition, usual class: inhibitors | hit rate 1.6% among 76,000; calls by dose curve; also: % is scaled to controls: 0 for no effect and ±100 for the full control effect; nearly all actives have a fitted effect of over 60% in size
#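 HEK293 cells stably expressing human Npr1 and cGMP GloSensor pGS-40F, loaded 2 h with 2% GloSensor reagent, given compound 30 min at room temperature. Luminescence read before and 20 min after 0.1 nM hNppA.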
# FLuc inh-1: Photinus pyralis luciferase inhibition; P08659; purified P. pyralis luciferase, luminescence, biochemical; Potency, µM (doses to about 115 µM), usual class: inhibitors; hit rate 2.5% among 76,000; AID 1347043; also: % is scaled to controls: 0 for no effect and ±100 for the full control effect; nearly all actives have a fitted effect of over 65% in size
#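 Inhibitors were tested against purified firefly luciferase in a biochemical, low-substrate format (both substrates at 10uM) and luminescence measured with a CCD imager.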
# FLuc SDR -ATP: firefly luciferase binding stabilization, ATP absent | AID 1963318 | Purified FLuc-C-HiBiT, Nano-Glo HiBiT luminescence, no ATP | shares compounds with FLuc inh-1 | hit rate 7.8% among 1,300 | Potency, µM (highest dose often 32.7 µM), inactives show top-dose activation (signal gain), most hits filed as activators; also: nearly all actives have a fitted effect of over 55% in size
# FLuc SDR ATP: firefly luciferase binding stabilization, ATP added | shares compounds with FLuc inh-1 | hit rate 8.7% among 1,300 | Potency, µM (highest dose often 32.7 µM), for inactives: at the top dose activation (gain of signal), actives largely listed as activators | AID 1963319 | purified FLuc-C-HiBiT + ATP, HiBiT complementation luminescence;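 also: signal reports ligand binding via conformational change of the enzyme rather than luciferase catalysis; % of control where 0% means no effect; nearly all actives have a fitted effect of over 55% in size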
# FLuc inh-2: inhibitors of firefly luciferase enzymatic activity | AID 1963320 | shares compounds with FLuc inh-1 | Potency, µM (titrated, usually from 32.7 µM), inactives show at the highest dose activity change, negative = inhibition, hits mostly inhibitors | purified FLuc-C-HiBiT enzyme, luciferin luminescence | hit rate 42% among 1,300; also: % is scaled to controls: 0 for no effect and ±100 for the full control effect; nearly all actives have a fitted effect of over 70% in size
# An asterisk follows results filed as active; i = inactive; ? = inconclusive; · = not tested or not shown; [ ] = another dose, or the depositor's remark. Unless noted, calls follow the shape of the dose curve; as a rule, active = well fitted curve in the direction sought with a large enough effect; inconclusive = small, poorly fitted or top-dose-only effect, or another doubt; inactive = no such curve, though single readings can be large; an effect the other way counts as inactive or inconclusive. Potency is read from the fitted curve at half-maximal effect.
SMILES,NIH3T3 tox,HEK cytotox,GPT2 inh,NPR1 antag,FLuc inh-1,FLuc SDR -ATP,FLuc SDR ATP,FLuc inh-2
Cc1cc(CNC(=O)c2ccc(S(=O)(=O)NCC(F)F)cc2)on1,-12%,-15%,i,-2%,i,·,·,·
Cc1ccc(-c2cc3c(=O)n(CCNC(=O)C4CCCCC4)ccn3n2)c(C)c1,?,?,-18%,?,2µM*,?,?,2.5µM*
Cc1ccc(C2=CC(c3ccccc3F)n3c(nc4ccccc43)N2)cc1C (centres undefined),·,·,·,·,·,?,?,3.1µM*
O=C1CCC2(C(=O)N3CCN(c4ccccn4)CC3)CCC=C2N1C1CCCC1 (centres undefined),-29%,?,2%,·,·,·,·,·
Cc1ccc(C(=O)Nc2cccc(-c3nnc4n3CCCC4)c2)cc1,-10%,0%,i,-5%,?,·,·,·
c1ccc(CCCc2noc(-c3ccc(NCc4ccccn4)nc3)n2)cc1,-18%,?,5%[11.5 µM],?,13µM*,10%,8%,-10%
COc1cccc(-c2cccc(COc3cnc4c(ccn4CC(=O)O)c3)c2)c1,·,·,·,·,·,7%[49.3 µM],5%[49.3 µM],?
CC1=C[C@@H](CN2CCC(O)CC2)[C@H](C(C)C)C[C@H]1Cc1nnc(-c2ccc([N+](=O)[O-])cc2)o1,?,?,4%,-2%,i,·,·,·
CCc1ccc2oc(-c3cccc(NC(=O)c4cc5ccccc5o4)c3)nc2c1,·,·,·,·,·,21%,18%,?
COCCNC(=O)c1cc(-c2ccccc2F)nc2c1cnn2C,?,-7%[172 µM],·,·,·,·,·,·
Cc1ccc(NC(=O)N2CCC(CCNC(=O)c3ccc(F)cc3)CC2)cc1F,?,?,-13%,-28%,10µM*,21%,13%,?
CCOc1ccc(NC(=O)c2ccc3c(c2)N(CC)C2CCCCCN2C3=O)cc1 (centres undefined),?,?,i,-3%,i,·,·,·
Nc1cccc(-c2ccc(N3CCCCC3)nn2)c1,35µM*,35µM*,-5%,4µM*,0.4µM*,1.6µM*,1.2µM*,0.56µM*
O=C(NC1CCCc2c1[nH]c1ccc(F)cc21)C1(c2ccccc2)CCOCC1 (centres undefined),?,?,5%,-3%,i,·,·,·
O=C(NCCc1ccccc1F)c1nc2sccn2c1-c1ccc(F)cc1,?,?,-8%,·,·,·,·,·
CCOC(=O)C1CCCN(c2ncnc3c2cnn3-c2ccc(C)c(Cl)c2)C1 (centres undefined),·,·,·,·,·,12%,10%,-6%
CCCOc1ccc(CN2CCn3nnc(CCC(=O)N4CCCC4)c3C2)cc1,-31%,?,i,·,·,·,·,·
CN1c2cc(C(=O)Nc3cccc(F)c3)ccc2C(=O)N2CCCCCC21 (centres undefined),?,?,i,-28%,8.9µM*,12%,14%,?
O=C(Nc1ccccc1)N1CC(Oc2ccc(-c3nc(-c4ccccc4)no3)cc2)C1,-3%,?,i,-22%,1.3µM*,17%,14%,?
COC(=O)c1cccc(NC(=O)c2cnc(-c3ccc(F)cc3)nc2-c2ccncc2)c1,?,?,-7%,-27%,i,·,·,·
Cc1cc(C)cc(C(=O)NCCn2ccn3nc(-c4ccc(C)cc4C)cc3c2=O)c1,?,?,i,-22%,2.8µM*,22%,14%,7µM*
CNC(=O)c1cccc(-c2cnc(Nc3cccnc3OC)c3c2CCO3)c1,45µM*,28µM*,i,?,3.5µM*,34%[49.3 µM],19%[49.3 µM],5.1µM*
Cc1ccc(NC(=O)/C=C/c2ccccc2Cl)cc1Cl,·,·,·,·,·,13%,11%,?
CC(C)(CC(=O)O)CC(=O)N1CCN2C(=O)c3cc(-c4ccc(Cl)cc4)ccc3NC(=O)[C@H]2C1,-1%,0%,i,-3%,i,·,·,·
O=C(NCCn1cccc1-c1nc(-c2ccc3c(c2)OCO3)no1)c1ccc(Cl)cc1,-26%,?,i,-22%,14µM*,13%,12%,?
SMILES,NIH3T3 tox,HEK cytotox,GPT2 inh,NPR1 antag,FLuc inh-1,FLuc SDR -ATP,FLuc SDR ATP,FLuc inh-2
O=c1oc2ccc(F)cc2cc1-c1nc(-c2cccs2)no1,·,·,·,·,·,14%,20%,?
CSc1ccc(/C=C/c2nc3ccccc3n2S(=O)(=O)c2ccc(Br)cc2)cc1,·,·,·,·,·,7.9µM*,?,0.7µM*
Cc1ccc(-n2ncc3c(N4CCC(Cc5ccccc5)CC4)ncnc32)cc1C,·,·,·,·,·,13%,9%,-1%
Nc1nc2c([nH]c(=O)n2[C@H]2C[C@H](O)[C@@H](CO)O2)c(=O)[nH]1,·,·,·,·,·,11%,8%,7%
CNC(=O)[C@@H](c1ccc(OC)cc1)N1CCC[C@H]1C(=O)N1CCC1,i,4%[172 µM],i,0%[70.6 µM],i,·,·,·
CC(CCc1ccc(O)cc1)N1CCOc2c(O)cc(-c3nc4ccccc4s3)cc2C1 (centres undefined),·,·,·,·,·,14%,12%,-8%
CN(Cc1nc(-c2ccccc2)cs1)C(=O)COc1ccc(F)cc1F,?,?,5%,-14%,i,·,·,·
C=CCN(C)C(=O)[C@@H](C)C1CC[C@@]2(C)Cc3sc(NC(=O)CN(C)C)nc3[C@@H](C)[C@@H]2[C@H]1O (some centres undefined),-27%,-21%,3%,-19%,13µM*,13%,13%,-13%
COc1ccc(-c2nc3cc(F)ccc3s2)cc1OC,·,·,·,·,·,20%[3.62 µM],14%[3.62 µM],?
Cc1ccc(Cc2cn3cc(-c4ccccc4)nc3s2)cc1,·,·,·,·,·,?,?,0.44µM*
CN1c2cc(C(=O)Nc3cccc(Cl)c3)ccc2C(=O)N2CCCCCC21 (centres undefined),?,?,i,-24%,10µM*,10%,11%,?
COCC1CN(C)CC12CCN(C(=O)CCc1ccccc1OC)CC2 (centres undefined),-17%,?,5%,-9%,i,·,·,·
CC(C)CCN1CCC(Cc2ccc(C(=O)NC3CC3)cc2)CC1,?,?,i,-3%,i,·,·,·
CC1(NC(=O)C2CC2)CN(Cc2nc(-c3ccccc3)cs2)C1,?,-29%[172 µM],-20%[88.5 µM],?,13µM*,16%[49.3 µM],13%[49.3 µM],?
Fc1cccc(-c2cnc(Nc3ccc(N4CCOCC4)cc3)c3c2CCO3)c1,?,?,-4%[88.5 µM],-28%[70.6 µM],10µM*,17%[49.3 µM],10%[49.3 µM],?
Clc1ccc(-c2cn3cc(Cc4ccccc4)sc3n2)cc1,·,·,·,·,·,30%,?,0.79µM*
O=C(Cc1ccccc1)Nc1ccc([C@H]2OCC(=O)N[C@@H]2CO)cc1,-21%[174 µM],-13%[172 µM],?,-1%[70.6 µM],i,·,·,·

# Screening data as filed in PubChem BioAssay.
